TRPML1 inh – inhibitors of human TRPML1 channel. Q9GZU1. TRPML1-inducible cells, Ca2+ dye fluorescence, FDSS; hits give low values; inhibition of EC80 agonist-evoked calcium signal. activity change, negative = inhibition, % (no concentration beside the values). hit rate 0.02% among 390,000; in the data active = activity change below about -50%; inconclusive = between about -30% and that limit;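 note: stimulus is agonist 54-4 at its EC80 concentration; % is set by controls: 0 for no effect and ±100 for the full control effect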
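Tet-induced TRPML1-DL cells loaded with Ca8 no-wash calcium dye were read kinetically on FDSS. Compound addition was followed by EC80 agonist 54-4 (4 uM final); inhibition was read over 110 s.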
Glioma ERSR ind – ER stress response induction in glioma | U87-MG GRP78 promoter luciferase reporter, 16 h | hit rate 0.02% among 420,000 | Potency, µM, for inactives: at the top dose activation, hits mostly activators; note: potency is the fitted concentration of half-maximal effect; series mostly up to about 76 µM; % of control where 0% means no effect; nearly all actives have a fitted effect of over 35% in size
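Stably transfected U87-MG human glioma cells carrying a GRP78-based luminescent sensor were seeded at 1000 cells/well, pin-dosed with compounds and incubated 16 h. Luciferase reagent was then added, and end-point luminescence was read after 10 min at room temperature.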
Vif-APOBEC3F blk – blocks the Vif interaction with APOBEC3F; HeLa A3F-eYFP + Vif (tagged APOBEC3F with the HIV-1 protein that degrades it), YFP fluorescence increase; Potency, µM (titrated, usually from 46.1 µM), inactives show at the highest dose activity, negative = active; hit rate 0.2% among 390,000; AID 602313; note: potency is the fitted concentration of half-maximal effect; % of control where 0% means no effect; nearly all actives have a fitted effect of over 65% in size
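Fluorescence increase (Ex 488/Em 500-530) after overnight compound treatment at 37 deg C flags inhibition of Vif-driven A3F-eYFP loss in stable HeLa A3F-eYFP/Vif cells seeded overnight beforehand.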
12-LOX inh – ALOX12 (human) lipoxygenase inhibition. purified 12hLO, xylenol orange hydroperoxide absorbance. hit rate 1.1% among 580,000. Potency, µM (highest dose often 108 µM), for inactives: top-dose activity change, negative = inhibition, actives largely listed as inhibitors; note: potency is the fitted concentration of half-maximal effect; % is set by controls: 0 for no effect and ±100 for the full control effect
Target sequence (P18054 whole entry, looked up): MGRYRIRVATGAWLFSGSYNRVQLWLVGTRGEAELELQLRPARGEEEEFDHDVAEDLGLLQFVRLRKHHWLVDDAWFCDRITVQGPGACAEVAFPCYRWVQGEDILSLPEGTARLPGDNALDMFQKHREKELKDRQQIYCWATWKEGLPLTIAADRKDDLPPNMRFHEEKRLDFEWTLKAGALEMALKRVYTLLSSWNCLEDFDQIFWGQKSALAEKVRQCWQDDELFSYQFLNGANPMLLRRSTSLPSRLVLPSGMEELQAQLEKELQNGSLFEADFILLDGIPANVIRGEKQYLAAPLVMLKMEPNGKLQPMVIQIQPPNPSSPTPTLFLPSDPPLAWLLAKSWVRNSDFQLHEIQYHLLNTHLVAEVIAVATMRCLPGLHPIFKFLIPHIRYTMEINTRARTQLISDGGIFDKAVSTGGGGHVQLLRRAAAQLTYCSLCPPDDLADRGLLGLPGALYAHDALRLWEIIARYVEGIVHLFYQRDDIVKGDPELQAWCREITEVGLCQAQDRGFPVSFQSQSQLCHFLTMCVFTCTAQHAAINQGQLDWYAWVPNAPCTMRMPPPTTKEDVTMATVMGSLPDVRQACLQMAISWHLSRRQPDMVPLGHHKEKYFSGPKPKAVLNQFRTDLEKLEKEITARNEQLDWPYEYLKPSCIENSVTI
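Hydroperoxide product was detected by ferrous iron/xylenol orange as the 573 to 405 nm absorbance ratio. Arachidonic acid at 40 uM (final) was turned over for 30 min at room temperature by 150 nM human 12hLO, pH 7.0 Hepes buffer, after 15 min compound preincubation.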
Vif-APOBEC3G blk – inhibitors of Vif-APOBEC3G interaction | Potency, µM (doses to about 46.1 µM), without a hit: at the highest dose activity, negative = active, usual class: inhibitors | HeLa A3G-eYFP + Vif (tagged APOBEC3G with the HIV-1 protein that degrades it), YFP fluorescence, overnight | hit rate 0.076% among 410,000; note: potency is the fitted concentration of half-maximal effect; % is set by controls: 0 for no effect and ±100 for the full control effect; nearly all actives have a fitted effect of over 60% in size
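Read-out is eYFP fluorescence (Ex 488/Em 500-530) from Vif-expressing HeLa A3G-eYFP cells; more signal means A3G escaped Vif-mediated degradation. Cells plated overnight, compound pinned in, incubated overnight at 37 deg C.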
TRPML1 ag – agonists of human TRPML1 channel | hit rate 0.12% among 410,000 | activation, % (test concentration not listed) | AID 624414 | TRPML1-expressing cells, Ca2+ dye fluorescence, FDSS; in the data active = activation above about 50%; inconclusive = mostly about 30% to 49%; note: 0% is about no effect
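Tet-induced TRPML1-DL cells, 1,500 per well, cultured overnight, were loaded with a no-wash Ca2+ dye for 45–90 min. Calcium fluorescence was recorded on the FDSS for 110 s after compound addition, before the EC80 agonist (4 uM 54-4) was added.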
* = called active by the depositor; ? = inconclusive; . = no result shown; ! = a repeat was not active. The list is not random: actives were taken first. Their share in the collection is about 1.3%. Unless noted, calls come from the whole dose curve; as a rule, active = well fitted curve in the direction sought with a large enough effect; inconclusive = small, poorly fitted or top-dose-only effect, or another doubt; inactive = no such curve, though single readings can be large; an effect the other way counts as inactive or inconclusive.

SMILES	TRPML1 inh	Glioma ERSR ind	Vif-APOBEC3F blk	12-LOX inh	Vif-APOBEC3G blk	TRPML1 ag
O=C(NCCc1ccc(Cl)cc1)c1ccc2c(=O)[nH]c3c(C(=O)NCC4CCCO4)sc(=S)n3c2c1 (stereo not drawn)	.	.	.	50.1µM*	.	.
CC(C#N)Sc1nnc2c(Cl)cc(C(F)(F)F)cn12 (stereo not drawn)	.	.	.	20.5%	.	.
Cc1ccc2nc(Cl)c(C3CC(c4ccco4)=NN3S(C)(=O)=O)cc2c1 (stereo not drawn)	4.9	-0.3%	-1.4%	12.6µM*!	-2.3%	0.1
COc1cc(C(=O)OCC(=O)Nc2ccc(N3CCOCC3)cc2)ccc1OCC(C)C	11.1	-3.6%	?	?	7.94µM*	0.9
Cn1c(SCC(=O)Nc2ccc(Br)cc2)nc(O)cc1=O	-17.1	?	-2.4%	?	1.2%	-0.5
CCN(CC)CCN(C(=O)c1ccc2c(c1)OCCO2)c1nc2cc(C)cc(C)c2s1	14.2	-3.2%	?	?	-1.0%	-0.5
COc1cccc([S+](=O)([O-])N2CCn3c(nn(-c4cccc(Cl)c4)c3=O)C2)c1	.	.	.	6.31µM*	.	.
CN(C)c1ccc(C=C2SC(=S)NC2=O)cc1	4.6	2.4%	?	-19.5%	10µM*	?
CC(=O)c1c(C)[nH]c(C(=O)CSc2nnc(C3CCCCC3)o2)c1C	.	.	.	0.4%	.	.
O=C(c1ccc(S(=O)(=O)N2CCCC2)cc1)N1CCCCC1	4.4	-4.3%	10.5%	-1.0%	0.4%	-0.2
Cc1cccn2c(=O)c3cc(C#N)c(=NC(=O)c4ccccc4)n(Cc4ccco4)c3nc12	10.0	0.5%	-5.1%	7.08µM*	-0.4%	3.6
Cc1c(C(=O)N(Cc2nc3ccccc3c(=O)[nH]2)C(C)C)oc2ccc(Br)cc12	.	.	.	44.7µM*	.	.
O=C(CCc1ccsc1)N(Cc1ccco1)C1CC1	.	.	.	15.8µM*	.	.
Cc1ccc2nc(C)c(C(=O)N3CCN(Cc4ccccc4)CC3)cc2c1	.	.	.	-24.7%	.	.
COc1ccc(OC)c(S(=O)(=O)N2CCN(Cc3ccc(C(F)(F)F)cc3)CC2)c1	.	.	.	35.1%	.	.
CN(C)c1ccc(/C=C/c2ccncc2)cc1	18.5	3.8%	28.2µM*	30.6%	?	0.4
CCOC(=O)c1ccc(N2C(=O)c3cccc4c(C(=O)O)ccc(c34)C2=O)cc1	27.6	-2.7%	0.5%	15.8µM*	-1.4%	0.7
CCNC(=O)NC(=O)C(C)N1CCN(c2ccc(F)cc2)CC1 (stereo not drawn)	.	.	.	-19.0%	.	.
O=C(Cc1ccc(N(Cc2ccc(F)cc2)C(=O)c2ccco2)cc1)NCc1ccc(F)cc1	.	.	.	31.6µM*	.	.
Cc1cc(NC(=O)C(C)OC(=O)c2cc3ccccc3s2)no1 (stereo not drawn)	.	.	.	-5.1%	.	.
Cc1cccc(N=C2NC(=O)/C(=C/c3cccn3C)S2)c1C	29.5	-1.6%	?	74.9%	?	2.6
CN(O)/C=C/C(=O)c1ccc(Br)cc1	-7.5	10.2%	-10.3%	?	-2.8%	-0.3
CCOc1cc(/C=C2/SC(=S)N(CC3CCCO3)C2=O)ccc1O (stereo not drawn)	-4.1	0.0%	22.4µM*	13.0%	-15.1%	-0.2
CN1CCc2c(sc3c2C(=O)NC(c2ccc(-c4ccc(Cl)cc4)o2)N3)C1 (stereo not drawn)	19.6	2.4%	28.2µM*	?	?	1.2
CN=c1scc(-c2ccc(F)cc2)n1/N=C/c1ccc(O)c(O)c1	22.3	-10.7%	?	44.7µM*	-12.1%	3.1
SMILES	TRPML1 inh	Glioma ERSR ind	Vif-APOBEC3F blk	12-LOX inh	Vif-APOBEC3G blk	TRPML1 ag
Cc1cccc2cc(C(=O)O)[nH]c12	.	.	.	2.5%	.	.
COC(=O)C(C)Oc1cc(OC(C)C(=O)OC)c2c(C)c(Cl)c(=O)oc2c1 (stereo not drawn)	4.3	39.8µM*	-2.3%	5.5%	-1.9%	-0.7
O=C(C1CCCN(Cc2ccccc2F)C1)N1CCc2ccccc2C1 (stereo not drawn)	-0.6	-2.6%	6.7%	0.0%	0.2%	0.3
COc1ccc(-c2cc(C(=O)Nc3c(C)nn(Cc4ccccc4C)c3C)no2)cc1OC	.	.	.	-9.1%	.	.
Cc1sc(/N=C/c2ccc(Br)cc2)c(C#N)c1C	.	.	.	17.8µM*	.	.
Cc1ccc(-c2cc(C(=O)O)c3cc(Br)ccc3n2)o1	?	-1.0%	4.4%	15.8µM*	-8.8%	-0.4
CC(C)COc1ccc(CNC(=S)Nc2ccccc2)cc1Cl	0.6	-2.4%	0.0%	31.6µM*	-0.8%	1.1
O=S(=O)(c1ccc2nc(N3CCN(c4ccccc4F)CC3)ccc2c1)N1CCCC1	.	.	.	-28.1%	.	.
CC(C)c1nc2cc(NC(=O)NCc3ccccc3)ccc2o1	.	.	.	1.8%	.	.
CCCN1C(=O)/C(=C/C=C2\N(CC)c3ccccc3C2(C)C)SC1=S	1.3	-4.9%	?	-2.0%	?	26.7
O=C(Nc1ccc2oc(=O)ccc2c1)c1ccc(OC(F)F)cc1	.	.	.	1.1%	.	.
CCC(C)C(=O)Nc1ccc(N2CCCCC2)c2ccncc12 (stereo not drawn)	.	.	.	6.5%	.	.
CN(C)Cc1nc(SCC(=O)Nc2ccc(F)c(F)c2)c2ccccc2n1	.	.	.	-1.4%	.	.
COc1ccc(Oc2coc3cc(OCC(=O)OCCC(C)C)ccc3c2=O)cc1	.	.	.	-22.6%	.	.
CN(C)CCNC(=O)/C(=C/c1ccc(-c2ccc(Cl)cc2Cl)o1)NC(=O)c1ccccc1	7.5	-13.5%	-7.7%	44.7µM*	4.5%	0.8
CCCOc1cccc(C2C(C(=O)c3ccco3)=C(O)C(=O)N2c2nnc(C)s2)c1 (stereo not drawn)	-27.9	1.9%	-7.8%	7.94µM*	0.2%	28.9
CC(C)N(C(=O)Cn1c(CN2CCCCCC2)nc2ccccc21)c1ccccc1	.	.	.	-0.5%	.	.

Screening results from PubChem.
